Data: PubChem BioAssay (EPA / NIEHS)
Several values for one entry are separate records, joined by “and”; a condition that tells them apart may be missing. Identical values can stand only once. Inconclusive results are not listed. The source holds several records for some structures; these can differ, active in one and inactive in another. Activity calls are given as the source filed them. The calls were made as follows, unless noted: active = hit-call score of the fitted dose curve at least 0.9, where 1 is the maximum; inactive = score below 0.9.

Tests used:
[1] = target: Nuclear receptor subfamily 1 group I member 3 (Homo sapiens) (UniProt Q14994); assay: ATG_CAR_TRANS: Attagene TRANS-FACTORIAL HepG2 Assay for human Constitutive Androstane Receptor (CAR) (AID 2282969; active = hit-call score of the fitted dose curve at least 0.9, where 1 is the maximum;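 also: activators raise reporter mRNA above DMSO so AC50 marks induction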); conditions: HepG2 Attagene TRANS-FACTORIAL CAR reporter
Sequence of Nuclear receptor subfamily 1 group I member 3 (Homo sapiens) (Q14994 whole entry, looked up, the tested form may be a part): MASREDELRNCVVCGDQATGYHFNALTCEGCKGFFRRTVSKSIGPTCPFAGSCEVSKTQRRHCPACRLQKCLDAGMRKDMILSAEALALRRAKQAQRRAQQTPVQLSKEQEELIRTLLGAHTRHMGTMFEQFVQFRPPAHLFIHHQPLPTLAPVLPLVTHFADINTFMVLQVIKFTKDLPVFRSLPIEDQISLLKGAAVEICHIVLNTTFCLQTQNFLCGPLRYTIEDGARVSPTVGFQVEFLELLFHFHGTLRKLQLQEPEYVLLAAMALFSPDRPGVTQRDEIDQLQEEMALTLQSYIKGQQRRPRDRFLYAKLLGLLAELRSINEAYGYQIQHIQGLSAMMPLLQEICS
Summary of the method: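 Readout is reporter mRNA induction, quantified by fluorescent primer extension and capillary electrophoresis after RT-PCR. Cells were HepG2 transiently carrying chimeric NR-Gal4 constructs with GAL4-UAS reporters, treated for 24 h; activity scored upward from DMSO.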

[2] = target: Peroxisome proliferator-activated receptor gamma (Homo sapiens) (UniProt P37231); assay: ATG_PPARg_TRANS: Attagene TRANS-FACTORIAL HepG2 Assay for human Peroxisome Proliferator-activated Receptor-gamma (PPARg) (AID 2283007; active = hit-call score of the fitted dose curve at least 0.9, where 1 is the maximum)
Sequence of Peroxisome proliferator-activated receptor gamma (Homo sapiens) (P37231 whole entry, looked up, the tested form may be a part): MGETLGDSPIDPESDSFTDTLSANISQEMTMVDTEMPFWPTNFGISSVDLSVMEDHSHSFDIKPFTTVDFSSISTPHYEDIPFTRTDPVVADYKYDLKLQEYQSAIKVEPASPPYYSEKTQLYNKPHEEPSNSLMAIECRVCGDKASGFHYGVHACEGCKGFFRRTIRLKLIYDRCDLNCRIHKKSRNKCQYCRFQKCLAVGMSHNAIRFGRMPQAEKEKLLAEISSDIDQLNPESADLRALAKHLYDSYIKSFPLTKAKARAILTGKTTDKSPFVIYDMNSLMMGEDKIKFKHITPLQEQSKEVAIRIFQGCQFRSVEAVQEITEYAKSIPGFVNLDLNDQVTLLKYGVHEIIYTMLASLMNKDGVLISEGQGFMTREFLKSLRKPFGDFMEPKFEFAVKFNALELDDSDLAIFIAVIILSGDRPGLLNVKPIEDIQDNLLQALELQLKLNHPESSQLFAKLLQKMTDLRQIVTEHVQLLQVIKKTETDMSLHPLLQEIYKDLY
Summary of the method: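 Gain-of-signal endpoint relative to DMSO, derived from reporter mRNA levels quantified by RT-PCR and capillary electrophoresis. Cells were HepG2 transiently expressing a chimeric NR-Gal4 construct with GAL4-UAS reporters, exposed to chemicals for 24 h.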

[3] = target: human RAR-related Orphan Receptor beta (RORb), RORB (gene 6096) (UniProt Q92753); assay: ATG_RORb_TRANS: Attagene TRANS-FACTORIAL HepG2 Assay for human RAR-related Orphan Receptor beta (RORb) (AID 2283010; active = hit-call score of the fitted dose curve at least 0.9, where 1 is the maximum)
Sequence of human RAR-related Orphan Receptor beta (RORb), RORB (gene 6096) (Q92753 whole entry, looked up, the tested form may be a part): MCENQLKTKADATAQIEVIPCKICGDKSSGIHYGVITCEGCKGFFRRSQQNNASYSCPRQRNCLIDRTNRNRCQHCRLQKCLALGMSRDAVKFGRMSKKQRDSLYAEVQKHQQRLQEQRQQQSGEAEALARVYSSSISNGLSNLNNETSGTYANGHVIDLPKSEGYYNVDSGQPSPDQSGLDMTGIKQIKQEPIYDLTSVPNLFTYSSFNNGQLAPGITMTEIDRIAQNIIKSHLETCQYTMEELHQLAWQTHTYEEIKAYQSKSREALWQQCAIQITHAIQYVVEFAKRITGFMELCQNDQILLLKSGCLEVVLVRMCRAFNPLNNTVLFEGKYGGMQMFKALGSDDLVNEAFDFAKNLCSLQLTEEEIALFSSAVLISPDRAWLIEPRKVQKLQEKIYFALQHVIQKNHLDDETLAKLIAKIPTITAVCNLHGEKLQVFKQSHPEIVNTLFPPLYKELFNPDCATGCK
Summary of the method: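 In this TRANS-format test, human HepG2 cells express chimeric NR-Gal4 fusion proteins driving GAL4-UAS reporters. After 24 h dosing, reporter transcripts are measured by fluorescent RT-PCR/capillary electrophoresis, with DMSO as negative control.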

[4] = target: Estrogen receptor beta (Homo sapiens) (UniProt Q92731); assay: OT_ER_ERbERb_0480: Odyssey Thera (OT) 8-hour HEK293T Protein-Complementation Assay for Estrogen Receptor-beta/-beta Homodimer (AID 2283357; active = hit-call score of the fitted dose curve at least 0.9, where 1 is the maximum;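 also: active means signal gain over DMSO baseline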)
Sequence of Estrogen receptor beta (Homo sapiens) (Q92731 whole entry, looked up, the tested form may be a part): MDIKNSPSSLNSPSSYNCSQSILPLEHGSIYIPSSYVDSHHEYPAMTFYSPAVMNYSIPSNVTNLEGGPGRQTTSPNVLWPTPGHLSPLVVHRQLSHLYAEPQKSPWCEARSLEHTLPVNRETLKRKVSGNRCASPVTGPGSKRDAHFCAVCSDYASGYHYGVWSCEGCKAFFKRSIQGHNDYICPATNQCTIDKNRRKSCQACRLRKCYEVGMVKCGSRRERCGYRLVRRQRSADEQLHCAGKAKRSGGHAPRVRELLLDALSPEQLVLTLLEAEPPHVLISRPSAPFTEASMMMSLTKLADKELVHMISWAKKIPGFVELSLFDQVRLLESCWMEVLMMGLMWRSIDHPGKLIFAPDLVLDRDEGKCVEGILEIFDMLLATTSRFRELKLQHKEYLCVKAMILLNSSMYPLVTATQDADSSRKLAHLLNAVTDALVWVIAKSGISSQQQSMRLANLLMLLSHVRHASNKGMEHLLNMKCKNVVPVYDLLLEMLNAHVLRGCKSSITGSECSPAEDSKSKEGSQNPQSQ
Summary of the method: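 Cells (HEK293T, stable ER-beta LBD PCA pair) are treated 8 hours, fixed and Draq5-stained; signal is fluorescence intensity increase relative to vehicle, fitted in the gain direction.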

[5] = target: Bile acid receptor (Homo sapiens) (UniProt Q96RI1); assay: OT_FXR_FXRSRC1_1440: Odyssey Thera (OT) 24-hour HEK293T Protein-Complementation Assay for Farnesoid X receptor/SRC-1 Co-activator (AID 2283384; active = hit-call score of the fitted dose curve at least 0.9, where 1 is the maximum)
Sequence of Bile acid receptor (Homo sapiens) (Q96RI1 whole entry, looked up, the tested form may be a part): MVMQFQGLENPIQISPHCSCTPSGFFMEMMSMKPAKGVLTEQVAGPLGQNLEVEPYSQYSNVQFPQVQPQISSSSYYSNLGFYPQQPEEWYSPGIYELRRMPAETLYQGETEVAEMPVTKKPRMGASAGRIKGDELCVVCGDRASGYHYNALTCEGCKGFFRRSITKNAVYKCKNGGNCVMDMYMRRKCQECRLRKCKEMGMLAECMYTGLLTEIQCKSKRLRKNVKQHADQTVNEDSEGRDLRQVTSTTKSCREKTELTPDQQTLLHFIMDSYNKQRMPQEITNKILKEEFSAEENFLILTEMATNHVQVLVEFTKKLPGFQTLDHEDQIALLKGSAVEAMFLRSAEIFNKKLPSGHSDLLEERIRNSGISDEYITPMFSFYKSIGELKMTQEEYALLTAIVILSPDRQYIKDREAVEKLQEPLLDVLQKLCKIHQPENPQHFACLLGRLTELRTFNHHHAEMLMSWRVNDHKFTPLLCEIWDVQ
Summary of the method: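 Cell-based binding reporter: interaction of FXR with SRC-1 brings reporter fragments together, giving a fluorescence signal read 24 h after dosing of HEK293T cells.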

[6] = ACEA_ER_AUC_viability: ACEA Biosciences xCELLigence Real-Time Cell Analysis on Estrogen Receptor Agonism for Viability (AID 2283782; active = hit-call score of the fitted dose curve at least 0.9, where 1 is the maximum;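 also: continuous compound exposure with impedance area under curve over 80 h; hit means loss of impedance signal meaning reduced cell growth or viability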)
Summary of the method: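 T-47D; phenol red-free RPMI1640 + 10% CS-FBS; 8 conc., 1:4 serial, max 100 uM final, ≤0.5% DMSO; n = 2; continuous exposure; impedance monitored to 80 h post-dose; AUC vs DMSO.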

[7] = CCTE_Shafer_MEA_acute_cross_correlation_area: CCTE's Neural Acute Assay for Area of Cross Correlation, Shafer Lab (AID 2284024);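 also: rat primary cortical neuron networks on 48-well MEA at DIV 13 or 15 with 40 min exposure; area under pooled inter-electrode spike cross-correlation near zero lag as percent change from own baseline; curves fitted for loss of cross-correlation area so actives lower synchrony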
Summary of the method: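 Rat cortical cultures, DIV 13/15, MEA; spikes detected at 8x rms noise (300-5000 Hz band-pass). Compound 0.03-40 uM, ≥3 wells each. Readout: % change in pooled inter-electrode cross-correlation area vs own baseline; DMSO negative control.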

[8] = CCTE_Shafer_MEA_acute_LDH: CCTE's Lactate Dehydrogenase Assay for Cytotoxicity in the Neural Acute Assay, Shafer Lab (AID 2284086; active = hit-call score of the fitted dose curve at least 0.9, where 1 is the maximum;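 also: active means LDH release rises above DMSO vehicle level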)
Summary of the method: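 Released lactate dehydrogenase, read at 490 nm, indicated cytotoxicity after acute 40-min compound treatment of rat cortical neuron networks grown on 48-well MEA plates.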

[9] = read-out: Monokine induced gamma interferon (MIG), CXCL9 (gene 4283); assay: BSK_KF3CT_MIG: BioMAP Diversity Plus: KF3CT Assay for Monokine induced gamma interferon (MIG) Biomarker Activity (AID 2284248); conditions: primary human keratinocytes with fibroblasts
Summary of the method: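 ELISA read-out of MIG after 24 h chemical exposure of human skin primary co-culture (keratinocytes, foreskin fibroblasts). Gain of signal relative to DMSO negative control was analysed.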

[10] = read-out: Interferon-inducible T-cell alpha chemoattractant (ITAC), CXCL11 (gene 6373); assay: BSK_hDFCGF_ITAC: BioMAP Diversity Plus: hDFCGF Assay for Interferon-inducible T-cell alpha chemoattractant (ITAC) Biomarker Activity (AID 2284251); conditions: primary human foreskin fibroblasts
Summary of the method: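 Fibroblasts (human foreskin, primary) are treated with chemical, cultured 24 h, then assayed for I-TAC by ELISA. Overt toxicity is checked in parallel cultures by sulforhodamine B staining of total protein at the same time point.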

[11] = read-out: Plasminogen activator inhibitor-1 (PAI1), SERPINE1 (gene 5054); assay: BSK_KF3CT_PAI1: BioMAP Diversity Plus: KF3CT Assay for Plasminogen activator inhibitor-1 (PAI1) Biomarker Activity (AID 2284252); conditions: primary human keratinocytes with fibroblasts
Summary of the method: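 Signal is PAI-1 detected by ELISA in a human skin-derived keratinocyte/fibroblast co-culture, 24 h after dosing; DMSO served as negative control and baseline.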

[12] = read-out: Interleukin-8 (IL8), CXCL8 (gene 3576); assay: BSK_KF3CT_IL8: BioMAP Diversity Plus: KF3CT Assay for Interleukin-8 (IL8) Biomarker Activity (AID 2284254); conditions: primary human keratinocytes with fibroblasts
Summary of the method: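 IL-8 read-out: ELISA, 24 h post-dose, human skin primary co-culture (keratinocytes + foreskin fibroblasts). DMSO = baseline; positive-direction fit.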

[13] = read-out: Intercellular Adhesion Molecule 1 (ICAM1), ICAM1 (gene 3383); assay: BSK_BE3C_ICAM1: BioMAP Diversity Plus: BE3C Assay for Intercellular Adhesion Molecule 1 (ICAM1) Biomarker Activity (AID 2284278); conditions: primary human bronchial epithelial cells
Summary of the method: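 Measured by ELISA: ICAM-1 expressed by primary human bronchial epithelial cells 24 h after compound treatment, with upward-direction fitting versus DMSO vehicle.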

[14] = read-out: Interleukin-8 (IL8), CXCL8 (gene 3576); assay: BSK_BE3C_IL8: BioMAP Diversity Plus: BE3C Assay for Interleukin-8 (IL8) Biomarker Activity (AID 2284280); conditions: primary human bronchial epithelial cells
Summary of the method: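 IL-8 signal gain, normalised to DMSO vehicle, was scored after a 24 h chemical exposure of primary human bronchial epithelial cells, with detection by ELISA.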

[15] = read-out: Epidermal growth factor receptor (EGFR), EGFR (gene 1956); assay: BSK_BE3C_EGFR: BioMAP Diversity Plus: BE3C Assay for Epidermal growth factor receptor (EGFR) Biomarker Activity (AID 2284281); conditions: primary human bronchial epithelial cells
Summary of the method: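 Compound is added to human bronchial epithelial cells, cells incubate 24 h, then EGFR is detected by ELISA. Values reflect positive-direction fitting relative to DMSO.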

KRT18 (gene 3875) = assay: BSK_BE3C_Keratin818: BioMAP Diversity Plus: BE3C Assay for Keratin 818 Biomarker Activity (AID 2284282); conditions: primary human bronchial epithelial cells
Summary of the method: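 BE3C: human bronchial epithelial primary cells, 24 h exposure, Keratin 8/18 ELISA; DMSO = negative control/baseline; cytotoxicity by parallel SRB stain (0.1% SRB after 10% TCA fixation, 560 nm).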

[16] = read-out: Plasminogen activator inhibitor-1 (PAI1), SERPINE1 (gene 5054); assay: BSK_CASM3C_PAI1: BioMAP Diversity Plus: CASM3C Assay for Plasminogen activator inhibitor-1 (PAI1) Biomarker Activity (AID 2284284); conditions: primary human coronary artery smooth muscle cells;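 also: PAI-1 protein level measured by ELISA 24 h after dosing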
[17] = read-out: Intercellular Adhesion Molecule 1 (ICAM1), ICAM1 (gene 3383); assay: BSK_hDFCGF_ICAM1: BioMAP Diversity Plus: hDFCGF Assay for Intercellular Adhesion Molecule 1 (ICAM1) Biomarker Activity (AID 2284287); conditions: primary human foreskin fibroblasts
Summary of the method: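 Primary human foreskin fibroblasts (hDFCGF system) dosed with chemical; ICAM-1 quantified by ELISA at 24 h relative to DMSO. Parallel SRB total-protein staining to assess overt cytotoxicity.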

[18] = read-out: TIMP metallopeptidase inhibitor 2 (TIMP2), TIMP2 (gene 7077); assay: BSK_hDFCGF_TIMP2: BioMAP Diversity Plus: hDFCGF Assay for TIMP metallopeptidase inhibitor 2 (TIMP2) Biomarker Activity (AID 2284289); conditions: primary human foreskin fibroblasts
Summary of the method: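 Primary human foreskin fibroblasts in the hDFCGF system, dosed for 24 h; TIMP-2 level measured by ELISA, fitted in the positive direction against DMSO; cytotoxicity checked in parallel by sulforhodamine B total protein staining.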

[19] = read-out: Thrombomodulin, THBD (gene 7056); assay: BSK_LPS_Thrombomodulin: BioMAP Diversity Plus: LPS Assay for Thrombomodulin Biomarker Activity (AID 2284296); conditions: primary human HUVEC with PBMC
Summary of the method: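 Human umbilical vein endothelial cells co-cultured with PBMC and stimulated with LPS; cell-surface thrombomodulin measured by ELISA 24 hours after compound. Gain or loss versus DMSO; cytotoxicity checked by SRB staining in parallel cultures.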

Measured: AC50

CNC(=C[N+](=O)[O-])NCCSCc1csc(CN(C)C)n1
inactive: [1]

Oc1cccc2ccccc12
inactive: [5]
active: [4] 39.1 µM

O=[N+]([O-])c1cc(S(=O)(=O)Nc2ccccc2)ccc1Nc1ccccc1
active: [9] 33.7 µM and 31.5 µM | [10] 27.4 µM and 24 µM | [11] 25.9 µM and 16.2 µM | [12] 15.3 µM and 10.8 µM | [13] 29.2 µM and 37 µM | [14] 20 µM and 7.26 µM | [15] 20 µM and 19.6 µM | KRT18 (gene 3875) 32 µM | [17] 31 µM and 36.6 µM | [18] 29.8 µM and 30.3 µM | [19] 20 µM and 28.1 µM
inactive: [7] | [8] | KRT18 (gene 3875) | [16]

CC/C=C\CCO
inactive: [3] | [4] | [5]

Cc1c(C(N)=O)cc([N+](=O)[O-])cc1[N+](=O)[O-]
active: [19] 149 nM
inactive: [7] | [8] | [9] | [10] | [11] | [12] | [13] | [14] | [15] | KRT18 (gene 3875) | [16] | [17] | [18] | [19]

OC(C(F)(F)F)(C(F)(F)F)C(O)(C(F)(F)F)C(F)(F)F
inactive: [12] | [13] | [15] | KRT18 (gene 3875) | [16] | [17] | [19]
active: [9] 45.2 µM and 54.8 µM | [10] 21.2 µM and 20.9 µM | [11] 36.1 µM and 25.2 µM | [13] 44.7 µM | [14] 12.3 µM and 11.5 µM | [15] 22.7 µM | [18] 6.98 µM and 8.04 µM

OCCOCCOCCOCCOCCO
inactive: [2] | [3]

COc1ccccc1Oc1c(NS(=O)(=O)c2ccc(C(C)(C)C)cc2)nc(-c2ncccn2)nc1OCCO
not listed: [1] | [2] | [3] | [4] | [5] | [6] | [8]
inactive: all other assays above

CCc1cc(C(N)=S)ccn1
inactive: [3]

CC1=CCCC(C)(C)C12CCC(C)O2 (centres undefined)
active: [6] 60.7 µM
inactive: [3]
